Compound activity as filed in PubChem BioAssay.
Most compounds without a hit are left out; they make up all but 3.1% or so of the library.
PNC inhibitor: perinucleolar compartment assembly inhibition; PC3M PTB-GFP, PNC prevalence imaging, 16 h; active compounds read low; activity change (PNC), negative = inhibition, % at 10 µM; 140,000 tested, 3.1% active; AID 2417;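 active = readout at or below -70, meaning at least 70% loss of cells showing the perinucleolar compartment, a nuclear body marking cancer cells; inconclusive = readout between -30 and a set limit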;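 note: plate controls were DMSO wells for no effect and camptothecin positive control wells for full effect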
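Read-out is percentage of cells bearing a perinucleolar compartment, from automated 20x imaging of fixed, Hoechst-stained PC3M PTB-GFP cells. Cells were seeded 4 h, then exposed 16 h to compound (23 nl of library stock) in duplicate plates.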
ALOX15B inhib: 15-hLO-2 (ALOX15B) enzyme inhibition; O15296; purified 15hLO-2, xylenol orange hydroperoxide absorbance; Potency, µM (titrated, usually from 57.1 µM), inactives show top-dose activity change, negative = inhibition, actives largely listed as inhibitors; 110,000 tested, 0.56% active; AID 881; note: potency is the fitted concentration of half-maximal effect; nearly all actives have a fitted effect of over 60% in size
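Read-out: hydroperoxide product oxidises ferrous iron, measured as xylenol orange complex via the 573-to-405 nm absorbance ratio after 30 min. Reaction: 50 nM enzyme, 15 min compound preincubation, 45 uM arachidonic acid, 90 min RT, Hepes pH 7.5 with Triton X-100.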
ALOX12 inhib: inhibitors of human 12-lipoxygenase (ALOX12). 150,000 tested, 0.12% active. Potency, µM (series often up to 57.1 µM), for the others: at the highest dose activity change, negative = inhibition, actives largely listed as inhibitors. purified 12-hLO, xylenol orange hydroperoxide absorbance; note: potency is the fitted concentration of half-maximal effect; nearly all actives have a fitted effect of over 55% in size
Target sequence (P18054 whole entry, looked up): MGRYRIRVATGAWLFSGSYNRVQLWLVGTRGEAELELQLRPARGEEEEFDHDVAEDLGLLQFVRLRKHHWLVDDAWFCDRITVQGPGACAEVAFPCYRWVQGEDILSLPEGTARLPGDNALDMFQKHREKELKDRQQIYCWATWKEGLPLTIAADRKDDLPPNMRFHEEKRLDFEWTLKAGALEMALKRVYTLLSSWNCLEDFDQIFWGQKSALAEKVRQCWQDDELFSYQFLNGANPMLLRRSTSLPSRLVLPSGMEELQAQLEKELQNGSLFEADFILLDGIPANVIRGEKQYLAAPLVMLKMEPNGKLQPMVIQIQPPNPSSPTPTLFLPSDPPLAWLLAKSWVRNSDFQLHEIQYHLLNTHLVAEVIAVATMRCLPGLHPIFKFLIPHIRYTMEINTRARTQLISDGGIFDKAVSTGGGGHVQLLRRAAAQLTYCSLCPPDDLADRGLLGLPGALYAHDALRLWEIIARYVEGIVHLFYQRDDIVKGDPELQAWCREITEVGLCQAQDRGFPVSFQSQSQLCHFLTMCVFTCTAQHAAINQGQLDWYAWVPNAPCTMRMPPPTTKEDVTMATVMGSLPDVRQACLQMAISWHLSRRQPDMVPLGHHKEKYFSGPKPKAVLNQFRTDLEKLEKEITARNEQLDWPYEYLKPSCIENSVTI
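Hydroperoxide output read as Fe(III)-xylenol orange absorbance, 573-to-405 nm ratio, after 30 min reaction with 40 uM arachidonic acid. Enzyme: 150 nM purified human 12hLO, 15 min compound preincubation; 25 mM Hepes pH 7.0, room temperature.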
Numbers without * were called inactive; ? = inconclusive; · = not tested or not shown; [ ] = remark or other dose. Unless noted, calls come from the whole dose curve; as a rule, active = well fitted curve in the direction sought with a large enough effect; inconclusive = small, poorly fitted or top-dose-only effect, or another doubt; inactive = no such curve, though single readings can be large; an effect the other way counts as inactive or inconclusive. Unless noted, % is set by controls: 0 for no effect and ±100 for the full control effect.

SMILES	PNC inhibitor	ALOX15B inhib	ALOX12 inhib
CC1=C(C#N)C(c2cn(-c3ccccc3)nc2-c2cccs2)C(C#N)=C(C)N1	-95*	-6%	-27%
Cc1cc(=O)oc2cc(OC(C)C(=O)N3CCOCC3)ccc12 (centres undefined)	?	-1%	7%
Cc1ccc2nsnc2c1S(=O)(=O)N(Cc1ccco1)Cc1cc2cccc(C)c2[nH]c1=O	8	24%	-8%
CC(C)OC(=O)C1C(=O)CC(C)(O)C(C(=O)OC(C)C)C1c1ccc(F)cc1 (centres undefined)	23	1%	1%
COC(=O)c1ccc(C(/C=C/[C@@H](C)C(=O)N(C)Cc2ccccc2)NC(=O)OCc2ccccc2)cc1 (some centres undefined)	·	3%	-1%
CCCN1C(=O)SC(CC(=O)Nc2ccc(C)cc2)C1=O (centres undefined)	-100*	·	-6%
COc1ccc(C2C(C(=O)N3CCN(c4ccccc4)CC3)c3ccccc3C(=O)N2C)cc1 (centres undefined)	-100*	·	-3%
C=CCNC(=O)N1CCc2nc(-c3ccccc3)c3c(c2C1)CO[C@@H](C)C3	·	·	0%[11.4 µM]
COc1cc(NC(=S)N2CCN(c3ccccn3)CC2)cc(OC)c1	33	·	-1%
COc1ccccc1C1CN(c2ccc(F)cc2F)N=C1c1cccs1 (centres undefined)	-94*	-6%	-17%
Cn1cc(/C=N\NC(=O)C2COc3ccccc3O2)c2ccccc21 (centres undefined)	?	·	-2%
O=C(c1ccco1)N1CCC2(CCN(Cc3cc(C(F)(F)F)cc(C(F)(F)F)c3)CC2)CC1	·	36%	3%
C/C=C1/C(=O)C[C@H]2[C@@H]3CCC4=CC(=O)CC[C@]4(C)[C@H]3CC[C@]12C	·	-3%	-4%
O=C(c1cccnc1)N1CCN(C(=O)c2ccco2)CC1	-100*	·	-4%
Nc1nc(SC/C=C\c2ccccc2)c2[nH]cnc2n1	·	-3%[11.4 µM]	1%[11.4 µM]
CN(C)C(=O)c1ccc(-c2nccc(N(C)Cc3ccco3)n2)cc1	·	-4%	·
Cc1oncc1C(=S)Nc1ccccc1	-92*	-12%	1%
CCOC(=O)c1[nH]c(C)c(C(=O)N2CCN(c3ccc(F)cc3)CC2)c1C	-28	-10%	0%
Cc1noc(C)c1C(=O)N1CCC[C@@]2(CCN(C(=O)NC(C)C)C2)C1	·	7%	0%
CCOc1ccccc1N1CSC2=C(C#N)C(c3c(OC)ccc4ccccc34)CC(=O)N2C1 (centres undefined)	-106*	10µM*	?
CCN(Cc1ccccc1)S(=O)(=O)c1ccc(S(=O)(=O)N(Cc2ccccn2)Cc2ccco2)cc1	?	-2%	1%
NS(=O)(=O)c1ccc(NC(=S)NCc2ccccc2)cc1	-97*	·	-4%
CCOC(=O)c1ccc(N2CSC3=C(C#N)C(c4cccs4)CC(=O)N3C2)cc1 (centres undefined)	-10	-26%	-12%
Cc1ccc(S(=O)(=O)N2c3cc(C)ccc3OCC2C(C)(C)C)cc1 (centres undefined)	?	8%	1%
Cc1ccc(C(=O)NNC(=O)c2cc(OCC(F)(F)F)ccc2OCC(F)(F)F)cc1	-22	1%	-4%
SMILES	PNC inhibitor	ALOX15B inhib	ALOX12 inhib
Cc1ccc(C(=O)CSc2nccn2-c2ccccc2)cc1	60	-16%	-2%
CCN(CC)S(=O)(=O)c1cc(NC(=O)CSc2nc3c(cc2C#N)C(=O)CC(C)(C)C3)ccc1C	-96*	·	-3%
Cc1ccc(S(=O)(=O)c2ccc(Cl)cc2)cc1S(=O)(=O)N1CCN(C)CC1	8	24%	-6%
O=C1CS/C(=N/N=C/c2ccccc2OS(=O)(=O)c2ccccc2)N1	?	·	-3%
CC(C)(C)C1CCC2(CC1)CCN(CCCN1CCOCC1)CC2	·	30%[11.4 µM]	5%[11.4 µM]
NC(=O)COC(=O)c1ccc(Oc2ccccc2)cc1	-15	-5%	-1%
COc1cccc(CN2CCNC(=O)C2CC(=O)O)c1OC (centres undefined)	?	·	2%
COc1ccccc1CN1CCC2(CC1)CCN(S(C)(=O)=O)CC2	·	5%	-1%
COC(=O)C1=C(C(=O)OC)[C@@H]2N(C)c3ccccc3[C@@]23C[C@@H](CO)N(C(=O)c2cc(C)oc2C)C3=N1	·	·	0%[11.4 µM]
CSCCC(NC(=O)c1ccccc1)C(=O)NC1CC1 (centres undefined)	2	·	2%
CC(C)(C)NC(=O)NC(=O)COC(=O)c1nc(-c2ccccc2)n(-c2cccc(C(F)(F)F)c2)n1	-112*	·	-3%
CC(C)n1nnc2cc(C(=O)O)ccc21	·	-2%[0.0915 µM]	0%[0.00818 µM]
CCCC[C@@H]1C[C@H]1C(NC(=O)c1cccs1)c1ccc(C(F)(F)F)cc1 (some centres undefined)	·	1%	-3%
Clc1ccc(CNc2ccc3nnc(-c4ccccc4)n3n2)cc1	39	·	0%
COc1ccc(OC)c(NC(=O)C2CCN(Cc3cnn(-c4ccccc4)c3-n3cccc3)CC2)c1	-88*	35%	-1%
CC(=O)c1cnc2cc(-c3ccc(C)cc3)nn2c1C	-100*	·	1%
O=[N+]([O-])c1c(Cl)cc(Cl)cc1Cl	·	2%	-1%
COc1cccc(Nc2nc(C)cc(C)c2C#N)c1	-100*	·	1%
COc1cccc2c1CCC1CC(=O)CC[C@@]21C (some centres undefined)	·	0%	9%
C=CCN(CC=C)C(=O)C1CC(=O)N(c2ccc(Br)cc2)C1 (centres undefined)	16	2%	-4%
CCOC(=O)CSc1nnc(-c2ccoc2C)n1-c1ccc(C)cc1	-100*	·	3%
O=C(NNC(=O)c1cc(OCC(F)(F)F)ccc1OCC(F)(F)F)c1cccc(C(F)(F)F)c1	-84*	-7%[11.4 µM]	-1%
COc1cc2c(cc1O)CCC1C2CC[C@@]2(C)C1CC[C@@H]2O (some centres undefined)	·	-1%	-1%
Cc1ccc(CSc2nnc(-c3cccs3)n2C)cc1	-100*	·	4%
O=C(NCN1C(=O)C2C3C=CC(C3)C2C1=O)Nc1nccs1 (centres undefined)	-100*	·	1%
SMILES	PNC inhibitor	ALOX15B inhib	ALOX12 inhib
O=S(=O)(c1ccc(NC2CCCc3ccccc32)nc1)N1CCOCC1 (centres undefined)	-7	9%	-3%
CS(=O)(=O)c1ccc2nc(NC3(C(F)(F)F)N=C4SCCN4C3=O)sc2c1 (centres undefined)	-106*	-2%	10%
Cn1ncc2c(Cl)ncnc21	·	-5%[11.4 µM]	-3%[11.4 µM]
Cc1ccc(-c2cc(-c3ccc(C)o3)nc(N)c2C#N)cc1	7	?	16µM*
Nc1nc2c(ncn2[C@@H]2C=C[C@@H](CO)C2)c(=O)[nH]1	·	0%[11.4 µM]	-3%[11.4 µM]
CS(=O)(=O)c1ccc(C(O)C(CO)NC(=O)C(Cl)Cl)cc1 (centres undefined)	·	1%	0%
CCOc1ccc(-c2cc(C(=O)N/N=C/c3ccc(O)c(OC)c3)[nH]n2)cc1	·	·	2%
CC(C)NC(=O)NC(=O)COC(=O)c1ccccc1Oc1ccccc1	-8	-5%	-3%
Cn1cccc1C(=O)N1CCC2(CC1)CCN(c1ncccn1)CC2	·	-4%	-4%
CC1(C)SC2C(NC(=O)C(NC(=O)N3CCNC3=O)c3ccccc3)C(=O)N2C1C(=O)O (centres undefined)	·	-8%	-2%
CCOC(=O)N1CCN(c2c(-c3ccc(C)c(C)c3)c(=O)c2=O)CC1	-100*	·	-7%
Cc1ccc(S(=O)(=O)c2ccc(Cl)cc2)cc1S(=O)(=O)NC(C)C(=O)O (centres undefined)	-90*	·	-4%
Cn1c(N)c(C(=O)COC(=O)c2cc(C3CC3)nc3ccccc23)c(=O)n(C)c1=O	51	0%	1%
